What all share (assay): DAPPL (digital affinity profiling via proximity ligation, sequencing); 10 mM Tris-HCl pH 7.5, 50 mM NaCl, 1 mM DTT, 4% glycerol, room temperature, 30 min; GST-TFs on glutathione beads, 16-mer random dsDNA library, 0.1% formaldehyde crosslink after washing; high values mean tight binding
One test concerns the target T1, FEV (Homo sapiens, UniProt Q99581 1-238).
T1 sequence: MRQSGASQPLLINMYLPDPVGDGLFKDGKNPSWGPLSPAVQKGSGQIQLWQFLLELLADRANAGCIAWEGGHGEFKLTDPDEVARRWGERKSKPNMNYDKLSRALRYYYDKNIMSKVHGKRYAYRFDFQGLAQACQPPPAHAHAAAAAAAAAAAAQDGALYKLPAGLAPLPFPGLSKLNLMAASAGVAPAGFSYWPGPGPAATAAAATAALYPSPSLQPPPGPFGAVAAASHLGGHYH
Conditions: protein: recombinant; tags: N-terminal GST; dsDNA, one strand shown. The method in brief: (§1)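 Binding signal is defined as a hexamer's read frequency for one factor over its frequency for the tag-only sample. To obtain reads, GST-fused human transcription factors were expressed in yeast, captured on glutathione beads, barcoded with DNA and pooled with that sample. Pools met 200 nmole of a 16-mer random double-stranded DNA library in Tris/NaCl/DTT/glycerol buffer for 30 min at room temperature before washing, 0.1% formaldehyde crosslinking, proximity ligation (BsaI/T4 ligase, 1 h, 37 °C), PCR and Illumina NextSeq500 sequencing.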

The target in the next test is ETV5 (Homo sapiens, UniProt P41161 1-510). The conditions noted are these: protein: recombinant; tags: N-terminal GST; dsDNA, one strand shown. The essentials:
as §1

The next test addresses HSF1 (Homo sapiens, UniProt Q00613 1-529). Conditions: protein: recombinant; tags: N-terminal GST; chain copies: 3; dsDNA, one strand shown. The method in brief:
as §1

A further test addresses T2, SPIC (Homo sapiens, UniProt Q8N5J4 1-248).
T2 sequence: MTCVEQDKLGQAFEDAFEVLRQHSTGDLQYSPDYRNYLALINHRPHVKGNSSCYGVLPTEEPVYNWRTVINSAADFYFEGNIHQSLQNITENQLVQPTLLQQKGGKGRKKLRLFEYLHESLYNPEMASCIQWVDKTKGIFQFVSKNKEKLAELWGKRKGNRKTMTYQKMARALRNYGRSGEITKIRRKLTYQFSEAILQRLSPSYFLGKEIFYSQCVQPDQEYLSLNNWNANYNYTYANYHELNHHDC
The conditions noted are these: protein: recombinant; tags: N-terminal GST; dsDNA, one strand shown. The essentials: as §1

Another test has as its target ELF4 (Homo sapiens, UniProt Q99607 1-663). Conditions: protein: recombinant; tags: N-terminal GST; dsDNA, one strand shown. The method in brief: as §1
For a further test, the target named is T3, ELK4 (Homo sapiens, UniProt P28324-2 1-405).
T3 sequence: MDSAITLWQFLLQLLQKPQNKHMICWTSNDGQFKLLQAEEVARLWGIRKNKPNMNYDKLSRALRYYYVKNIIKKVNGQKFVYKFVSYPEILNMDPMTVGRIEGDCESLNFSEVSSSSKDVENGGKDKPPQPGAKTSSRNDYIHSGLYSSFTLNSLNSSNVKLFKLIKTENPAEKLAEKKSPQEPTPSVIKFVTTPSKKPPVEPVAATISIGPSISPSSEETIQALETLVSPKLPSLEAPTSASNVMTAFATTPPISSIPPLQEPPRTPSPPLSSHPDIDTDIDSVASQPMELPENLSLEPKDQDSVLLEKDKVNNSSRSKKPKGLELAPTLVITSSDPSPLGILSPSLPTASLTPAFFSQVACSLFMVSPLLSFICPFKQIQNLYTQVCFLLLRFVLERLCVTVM
Conditions: protein: recombinant; tags: N-terminal GST; dsDNA, one strand shown. The method in brief: as §1

A further test addresses T4, ETV2 (Homo sapiens, UniProt O00321 1-342).
T4 sequence: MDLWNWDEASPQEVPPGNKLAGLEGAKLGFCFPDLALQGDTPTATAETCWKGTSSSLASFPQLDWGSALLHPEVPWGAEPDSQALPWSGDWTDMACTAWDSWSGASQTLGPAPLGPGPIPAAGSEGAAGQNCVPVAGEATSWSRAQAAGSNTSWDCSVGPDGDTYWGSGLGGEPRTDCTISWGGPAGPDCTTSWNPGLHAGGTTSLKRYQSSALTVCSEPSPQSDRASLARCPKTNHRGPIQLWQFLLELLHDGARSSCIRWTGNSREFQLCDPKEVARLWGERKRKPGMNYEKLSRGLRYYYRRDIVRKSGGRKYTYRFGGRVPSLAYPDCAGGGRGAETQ
Conditions: protein: recombinant; tags: N-terminal GST; dsDNA, one strand shown. The essentials: as §1

For another test, the target named is T5, ELF3 (Homo sapiens, UniProt P78545 1-371).
T5 sequence: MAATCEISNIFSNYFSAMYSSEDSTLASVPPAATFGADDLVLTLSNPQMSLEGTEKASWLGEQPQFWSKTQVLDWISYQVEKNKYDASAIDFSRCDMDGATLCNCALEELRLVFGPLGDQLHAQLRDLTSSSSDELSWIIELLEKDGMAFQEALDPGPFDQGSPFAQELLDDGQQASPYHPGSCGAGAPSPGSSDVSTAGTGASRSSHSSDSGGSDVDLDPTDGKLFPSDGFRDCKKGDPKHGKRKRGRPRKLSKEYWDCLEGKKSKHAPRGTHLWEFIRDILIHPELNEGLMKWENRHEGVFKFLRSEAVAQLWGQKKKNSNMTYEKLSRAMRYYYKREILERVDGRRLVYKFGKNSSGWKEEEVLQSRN
Conditions: protein: recombinant; tags: N-terminal GST; dsDNA, one strand shown. The method in brief:
as §1

For the next test, the target named is CRX (Homo sapiens, UniProt O43186 1-299). Conditions: protein: recombinant; tags: N-terminal GST; dsDNA, one strand shown. The essentials: as §1
A further test addresses ETV1 (Homo sapiens, UniProt P50549 1-477). The conditions noted are these: protein: recombinant; tags: N-terminal GST; dsDNA, one strand shown. The essentials: as §1
The next test has as its target T6, ERF (Homo sapiens, UniProt P50548 1-548).
T6 sequence: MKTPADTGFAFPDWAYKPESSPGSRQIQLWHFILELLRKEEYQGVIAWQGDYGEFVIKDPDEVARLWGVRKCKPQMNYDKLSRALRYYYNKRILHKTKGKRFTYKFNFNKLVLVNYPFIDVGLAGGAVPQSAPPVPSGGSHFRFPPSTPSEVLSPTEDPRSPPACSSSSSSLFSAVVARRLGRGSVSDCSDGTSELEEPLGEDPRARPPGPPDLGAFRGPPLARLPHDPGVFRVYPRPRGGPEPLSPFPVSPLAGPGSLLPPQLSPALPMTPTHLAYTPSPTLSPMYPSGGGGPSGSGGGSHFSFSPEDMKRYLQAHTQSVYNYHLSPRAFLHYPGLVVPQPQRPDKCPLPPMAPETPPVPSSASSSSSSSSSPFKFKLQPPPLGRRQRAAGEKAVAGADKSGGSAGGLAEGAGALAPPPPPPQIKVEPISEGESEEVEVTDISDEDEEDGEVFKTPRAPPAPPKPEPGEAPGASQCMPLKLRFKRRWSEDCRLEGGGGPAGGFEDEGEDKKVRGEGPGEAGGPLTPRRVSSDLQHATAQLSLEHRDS
The conditions noted are these: protein: recombinant; tags: N-terminal GST; dsDNA, one strand shown. The method in brief:
as §1

A further test concerns the target T7, ETV3L (Homo sapiens, UniProt Q6ZN32 1-361).
T7 sequence: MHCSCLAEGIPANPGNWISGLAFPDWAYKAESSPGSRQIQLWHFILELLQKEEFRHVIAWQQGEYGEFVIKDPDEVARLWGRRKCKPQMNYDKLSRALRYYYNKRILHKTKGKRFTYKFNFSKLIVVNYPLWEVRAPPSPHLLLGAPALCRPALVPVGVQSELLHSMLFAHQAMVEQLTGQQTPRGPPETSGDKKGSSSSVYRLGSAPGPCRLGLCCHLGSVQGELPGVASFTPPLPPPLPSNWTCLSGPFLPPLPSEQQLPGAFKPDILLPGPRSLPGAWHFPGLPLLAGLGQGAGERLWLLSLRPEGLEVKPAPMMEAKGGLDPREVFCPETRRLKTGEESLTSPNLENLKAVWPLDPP
The conditions noted are these: protein: recombinant; tags: N-terminal GST; dsDNA, one strand shown. The method in brief: as §1

The target in a further test is T8, ETS2 (Homo sapiens, UniProt P15036 1-469).
T8 sequence: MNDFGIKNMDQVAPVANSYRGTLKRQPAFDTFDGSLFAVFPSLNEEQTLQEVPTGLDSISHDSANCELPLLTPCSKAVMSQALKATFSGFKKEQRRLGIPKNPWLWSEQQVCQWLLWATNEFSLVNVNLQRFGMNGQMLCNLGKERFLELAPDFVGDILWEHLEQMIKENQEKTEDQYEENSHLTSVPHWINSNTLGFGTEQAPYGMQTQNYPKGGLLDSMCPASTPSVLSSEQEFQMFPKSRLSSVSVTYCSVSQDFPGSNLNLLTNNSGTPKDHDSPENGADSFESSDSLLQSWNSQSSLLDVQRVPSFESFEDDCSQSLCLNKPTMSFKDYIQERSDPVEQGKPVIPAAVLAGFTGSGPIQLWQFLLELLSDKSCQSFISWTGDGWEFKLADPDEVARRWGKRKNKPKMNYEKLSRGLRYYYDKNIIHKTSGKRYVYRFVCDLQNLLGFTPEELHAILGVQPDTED
Conditions: protein: recombinant; tags: N-terminal GST; dsDNA, one strand shown. The essentials:
as §1

For another test, the target named is T9, SPDEF (Homo sapiens, UniProt O95238 1-335).
T9 sequence: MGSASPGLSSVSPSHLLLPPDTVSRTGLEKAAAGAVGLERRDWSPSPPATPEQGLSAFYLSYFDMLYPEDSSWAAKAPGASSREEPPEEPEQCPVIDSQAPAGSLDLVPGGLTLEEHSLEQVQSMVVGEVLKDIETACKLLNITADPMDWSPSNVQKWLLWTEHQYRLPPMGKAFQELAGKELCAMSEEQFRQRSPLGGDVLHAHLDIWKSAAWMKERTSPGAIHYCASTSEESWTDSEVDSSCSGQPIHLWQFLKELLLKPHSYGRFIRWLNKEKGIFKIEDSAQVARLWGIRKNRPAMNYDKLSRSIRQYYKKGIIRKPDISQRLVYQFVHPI
The conditions noted are these: protein: recombinant; tags: N-terminal GST; dsDNA, one strand shown. The method in brief:
as §1

The next test deals with T10, ETV7 (Homo sapiens, UniProt Q9Y603 1-341).
T10 sequence: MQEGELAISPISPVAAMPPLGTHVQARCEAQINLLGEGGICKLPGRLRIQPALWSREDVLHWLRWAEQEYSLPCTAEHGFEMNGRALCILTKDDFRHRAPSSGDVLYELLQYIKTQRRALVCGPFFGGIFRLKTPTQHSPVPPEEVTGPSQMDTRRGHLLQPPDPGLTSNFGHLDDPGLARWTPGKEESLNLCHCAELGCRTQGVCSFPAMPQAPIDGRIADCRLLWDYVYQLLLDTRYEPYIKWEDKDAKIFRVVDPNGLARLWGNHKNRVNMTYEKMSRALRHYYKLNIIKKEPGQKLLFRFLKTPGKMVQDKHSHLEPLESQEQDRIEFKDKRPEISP
The conditions noted are these: protein: recombinant; tags: N-terminal GST; dsDNA, one strand shown. The essentials:
as §1

In a further test the target is T11, ELF5 (Homo sapiens, UniProt Q9UKW6-2 1-255).
T11 sequence: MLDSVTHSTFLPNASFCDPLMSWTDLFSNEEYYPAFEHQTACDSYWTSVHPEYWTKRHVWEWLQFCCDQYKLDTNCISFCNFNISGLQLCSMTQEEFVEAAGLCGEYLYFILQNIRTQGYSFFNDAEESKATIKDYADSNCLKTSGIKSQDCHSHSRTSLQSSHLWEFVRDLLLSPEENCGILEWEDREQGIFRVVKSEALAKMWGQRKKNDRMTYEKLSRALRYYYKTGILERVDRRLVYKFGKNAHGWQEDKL
The conditions noted are these: protein: recombinant; tags: N-terminal GST; dsDNA, one strand shown. The essentials: as §1

Another test concerns the target T12, ETV3 (Homo sapiens, UniProt P41162-2 1-143).
T12 sequence: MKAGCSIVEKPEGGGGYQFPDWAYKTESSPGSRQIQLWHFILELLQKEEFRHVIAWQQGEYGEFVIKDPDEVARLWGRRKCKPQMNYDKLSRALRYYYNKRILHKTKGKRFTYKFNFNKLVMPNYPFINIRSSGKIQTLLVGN
Conditions: protein: recombinant; tags: N-terminal GST; dsDNA, one strand shown. The method in brief: as §1

For a further test, the target named is ETV6 (Homo sapiens, UniProt P41212 1-452). Conditions: protein: recombinant; tags: N-terminal GST; dsDNA, one strand shown. The method in brief:
as §1

Chain of ETV1 (P50549 whole entry): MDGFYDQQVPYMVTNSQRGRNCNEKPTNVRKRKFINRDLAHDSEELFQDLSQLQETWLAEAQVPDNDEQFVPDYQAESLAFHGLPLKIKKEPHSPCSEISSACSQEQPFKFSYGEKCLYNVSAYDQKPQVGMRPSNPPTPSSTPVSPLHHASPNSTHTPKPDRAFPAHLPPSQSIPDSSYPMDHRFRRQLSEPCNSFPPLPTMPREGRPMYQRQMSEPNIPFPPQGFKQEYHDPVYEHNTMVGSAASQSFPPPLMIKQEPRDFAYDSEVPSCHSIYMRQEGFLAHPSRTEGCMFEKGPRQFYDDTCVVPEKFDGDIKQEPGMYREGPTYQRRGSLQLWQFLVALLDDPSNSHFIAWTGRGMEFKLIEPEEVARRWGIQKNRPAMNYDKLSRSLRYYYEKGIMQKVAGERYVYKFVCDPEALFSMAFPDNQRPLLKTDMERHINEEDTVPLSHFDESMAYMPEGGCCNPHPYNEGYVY
Chain of HSF1 (Q00613 whole entry): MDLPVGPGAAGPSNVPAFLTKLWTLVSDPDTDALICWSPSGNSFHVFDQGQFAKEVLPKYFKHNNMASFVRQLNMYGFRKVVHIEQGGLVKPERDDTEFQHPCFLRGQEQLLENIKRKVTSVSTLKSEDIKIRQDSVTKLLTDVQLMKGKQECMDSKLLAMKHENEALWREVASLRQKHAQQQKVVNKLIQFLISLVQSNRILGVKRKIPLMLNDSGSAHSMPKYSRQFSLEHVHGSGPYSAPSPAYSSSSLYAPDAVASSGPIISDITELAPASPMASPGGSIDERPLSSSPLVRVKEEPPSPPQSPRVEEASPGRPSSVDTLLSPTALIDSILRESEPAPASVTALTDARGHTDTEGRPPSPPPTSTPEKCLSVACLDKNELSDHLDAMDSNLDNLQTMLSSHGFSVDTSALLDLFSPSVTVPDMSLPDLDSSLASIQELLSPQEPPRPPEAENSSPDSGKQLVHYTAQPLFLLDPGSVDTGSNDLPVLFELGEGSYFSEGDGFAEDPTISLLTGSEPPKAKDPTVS
Chain of CRX (O43186 whole entry): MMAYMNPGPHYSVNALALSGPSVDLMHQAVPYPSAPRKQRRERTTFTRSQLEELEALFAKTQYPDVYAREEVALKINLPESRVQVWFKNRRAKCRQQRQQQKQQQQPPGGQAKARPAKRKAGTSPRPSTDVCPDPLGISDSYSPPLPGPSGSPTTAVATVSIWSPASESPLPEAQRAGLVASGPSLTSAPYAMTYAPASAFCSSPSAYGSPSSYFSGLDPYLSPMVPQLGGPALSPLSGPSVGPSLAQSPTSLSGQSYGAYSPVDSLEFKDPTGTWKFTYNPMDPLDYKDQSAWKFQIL
Chain of ETV5 (P41161 whole entry): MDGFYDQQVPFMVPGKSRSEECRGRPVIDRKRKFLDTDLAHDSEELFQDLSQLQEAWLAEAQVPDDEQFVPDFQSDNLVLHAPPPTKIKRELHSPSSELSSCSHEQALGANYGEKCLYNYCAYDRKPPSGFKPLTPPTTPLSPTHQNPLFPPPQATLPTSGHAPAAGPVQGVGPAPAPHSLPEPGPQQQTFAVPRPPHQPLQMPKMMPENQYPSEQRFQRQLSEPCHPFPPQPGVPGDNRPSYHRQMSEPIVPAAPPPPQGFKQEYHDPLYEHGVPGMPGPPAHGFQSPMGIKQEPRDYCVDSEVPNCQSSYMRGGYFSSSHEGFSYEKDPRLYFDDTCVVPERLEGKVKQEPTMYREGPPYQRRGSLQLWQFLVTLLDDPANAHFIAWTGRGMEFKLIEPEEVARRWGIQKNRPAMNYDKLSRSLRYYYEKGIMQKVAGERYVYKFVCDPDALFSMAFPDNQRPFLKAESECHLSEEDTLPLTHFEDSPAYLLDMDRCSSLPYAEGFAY
Chain of ETV6 (P41212 whole entry): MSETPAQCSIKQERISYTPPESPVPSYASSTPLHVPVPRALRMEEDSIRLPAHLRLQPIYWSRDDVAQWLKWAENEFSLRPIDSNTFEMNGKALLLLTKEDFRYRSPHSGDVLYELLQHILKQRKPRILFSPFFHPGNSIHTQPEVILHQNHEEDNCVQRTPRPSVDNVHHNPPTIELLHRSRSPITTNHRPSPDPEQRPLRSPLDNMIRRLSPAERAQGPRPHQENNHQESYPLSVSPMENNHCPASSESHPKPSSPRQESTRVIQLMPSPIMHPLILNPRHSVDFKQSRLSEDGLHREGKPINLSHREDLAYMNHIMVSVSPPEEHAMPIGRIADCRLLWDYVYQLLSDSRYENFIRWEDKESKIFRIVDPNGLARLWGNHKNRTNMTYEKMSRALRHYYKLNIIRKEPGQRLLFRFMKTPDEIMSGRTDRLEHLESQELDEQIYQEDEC
Chain of ELF4 (Q99607 whole entry): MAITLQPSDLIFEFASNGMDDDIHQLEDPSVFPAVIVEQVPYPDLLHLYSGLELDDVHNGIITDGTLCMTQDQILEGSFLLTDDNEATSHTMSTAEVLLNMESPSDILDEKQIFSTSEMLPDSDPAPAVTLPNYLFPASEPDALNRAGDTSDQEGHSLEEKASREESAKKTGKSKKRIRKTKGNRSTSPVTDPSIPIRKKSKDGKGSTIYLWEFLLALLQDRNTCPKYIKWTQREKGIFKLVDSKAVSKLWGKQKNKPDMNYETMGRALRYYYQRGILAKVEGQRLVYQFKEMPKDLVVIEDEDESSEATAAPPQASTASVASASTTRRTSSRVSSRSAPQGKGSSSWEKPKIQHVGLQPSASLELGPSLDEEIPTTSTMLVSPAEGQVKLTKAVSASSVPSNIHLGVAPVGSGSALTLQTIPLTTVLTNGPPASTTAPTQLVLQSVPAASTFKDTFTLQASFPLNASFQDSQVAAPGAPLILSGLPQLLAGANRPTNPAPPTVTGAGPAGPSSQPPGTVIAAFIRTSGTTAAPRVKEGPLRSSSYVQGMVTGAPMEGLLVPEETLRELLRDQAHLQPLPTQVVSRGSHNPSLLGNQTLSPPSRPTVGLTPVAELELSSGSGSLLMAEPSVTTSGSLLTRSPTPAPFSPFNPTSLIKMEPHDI

With TCCATT, the binding signal with FEV was 1.31 fold enrichment (6-mer frequency, TF over GST control); in the test with ETV5 it was 1.36 fold enrichment (6-mer frequency, TF over GST control); with HSF1 it was 1.4 fold enrichment (6-mer frequency, TF over GST control); with SPIC it was 1.31 fold enrichment (6-mer frequency, TF over GST control); in the test with ELF4 it was 1.29 fold enrichment (6-mer frequency, TF over GST control); with ELK4, 1.37 fold enrichment (6-mer frequency, TF over GST control). The binding signal is 1.19 fold enrichment (6-mer frequency, TF over GST control) with ETV2; 1.27 fold enrichment (6-mer frequency, TF over GST control) with ELF3; 1.35 fold enrichment (6-mer frequency, TF over GST control) in the test with CRX; 1.26 fold enrichment (6-mer frequency, TF over GST control) with ETV1; 1.23 fold enrichment (6-mer frequency, TF over GST control) with ERF; 1.22 fold enrichment (6-mer frequency, TF over GST control) in the test with ETV3L. Also, the binding signal in the test with ETS2 was 1.28 fold enrichment (6-mer frequency, TF over GST control); with SPDEF, 1.2 fold enrichment (6-mer frequency, TF over GST control); with ETV7, 1.26 fold enrichment (6-mer frequency, TF over GST control); with ELF5 it was 1.2 fold enrichment (6-mer frequency, TF over GST control); with ETV3, 1.37 fold enrichment (6-mer frequency, TF over GST control); in the test with ETV6, 1.29 fold enrichment (6-mer frequency, TF over GST control).

Source of the values: PMC7862700, “An all-to-all approach to the identification of sequence-specific readers for epigenetic DNA modifications on cytosine”.
